# Test results from publication PMC11006913.
# Columns and labels:
# Experiment in all cases: PBM; 200 nM protein, PBS
# Conditions in all cases: dsDNA, one strand shown
# [1] = target: CRX (Homo sapiens, UniProt O43186 26-111)
# [2] = target: CRX (Homo sapiens, UniProt O43186 26-111, E42D)
# [3] = target: PITX2 (Homo sapiens, UniProt Q99697 72-157)
# [4] = target: CRX (Homo sapiens, UniProt O43186 26-111, R41L)
# [5] = target: VAX1 (Homo sapiens, UniProt Q5SQQ9 86-172)
# [6] = target: VAX1 (Homo sapiens, UniProt Q5SQQ9 86-172, T142I)
# [7] = target: VAX1 (Homo sapiens, UniProt Q5SQQ9 86-172, K157R)
# VAX1 (Homo sapiens, UniProt Q5SQQ9 86-172, K157R), sequence (Q5SQQ9 86-172 K157R): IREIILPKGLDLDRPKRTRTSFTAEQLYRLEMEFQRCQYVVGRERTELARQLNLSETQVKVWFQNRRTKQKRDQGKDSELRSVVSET
# CRX (Homo sapiens, UniProt O43186 26-111, R41L), sequence (O43186 26-111 R41L): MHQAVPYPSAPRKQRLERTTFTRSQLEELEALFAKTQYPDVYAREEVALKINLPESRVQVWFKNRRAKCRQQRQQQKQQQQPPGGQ
# CRX (Homo sapiens, UniProt O43186 26-111, E42D), sequence (O43186 26-111 E42D): as the sequence (O43186 26-111 R41L) above, with L16R, E17D counted along it
# CRX (Homo sapiens, UniProt O43186 26-111), sequence (O43186 26-111): as the sequence (O43186 26-111 R41L) above, with L16R counted along it
# VAX1 (Homo sapiens, UniProt Q5SQQ9 86-172, T142I), sequence (Q5SQQ9 86-172 T142I): as the sequence (Q5SQQ9 86-172 K157R) above, with T57I, R72K counted along it
# VAX1 (Homo sapiens, UniProt Q5SQQ9 86-172), sequence (Q5SQQ9 86-172): as the sequence (Q5SQQ9 86-172 K157R) above, with R72K counted along it
Sequence,binding signal [1],binding signal [2],binding signal [3],binding signal [4],binding signal [5],binding signal [6],binding signal [7]
ACGGATTA,"13.5 upbm affinity estimate (log intensity, higher = more binding, comparable within an allelic series)","13.5 upbm affinity estimate (log intensity, higher = more binding, comparable within an allelic series)","13.1 upbm affinity estimate (log intensity, higher = more binding, comparable within an allelic series)","13.5 upbm affinity estimate (log intensity, higher = more binding, comparable within an allelic series)",,,
GGATTACC,"13.3 upbm affinity estimate (log intensity, higher = more binding, comparable within an allelic series)","13.3 upbm affinity estimate (log intensity, higher = more binding, comparable within an allelic series)","13.1 upbm affinity estimate (log intensity, higher = more binding, comparable within an allelic series)","13.3 upbm affinity estimate (log intensity, higher = more binding, comparable within an allelic series)",,,
CGCTGCCG,"8.07 upbm affinity estimate (log intensity, higher = more binding, comparable within an allelic series)","8.09 upbm affinity estimate (log intensity, higher = more binding, comparable within an allelic series)",,"8.04 upbm affinity estimate (log intensity, higher = more binding, comparable within an allelic series)","6.84 upbm affinity estimate (log intensity, higher = more binding, comparable within an allelic series)","7.05 upbm affinity estimate (log intensity, higher = more binding, comparable within an allelic series)","6.97 upbm affinity estimate (log intensity, higher = more binding, comparable within an allelic series)"
CCTCTGAC,"7.95 upbm affinity estimate (log intensity, higher = more binding, comparable within an allelic series)","8.28 upbm affinity estimate (log intensity, higher = more binding, comparable within an allelic series)","7.92 upbm affinity estimate (log intensity, higher = more binding, comparable within an allelic series)","8.19 upbm affinity estimate (log intensity, higher = more binding, comparable within an allelic series)",,,
CCGGTGCG,"8.15 upbm affinity estimate (log intensity, higher = more binding, comparable within an allelic series)","8.24 upbm affinity estimate (log intensity, higher = more binding, comparable within an allelic series)",,"8.27 upbm affinity estimate (log intensity, higher = more binding, comparable within an allelic series)","7.06 upbm affinity estimate (log intensity, higher = more binding, comparable within an allelic series)","7.11 upbm affinity estimate (log intensity, higher = more binding, comparable within an allelic series)","7.12 upbm affinity estimate (log intensity, higher = more binding, comparable within an allelic series)"
CGTAATCC,"13.2 upbm affinity estimate (log intensity, higher = more binding, comparable within an allelic series)","13.2 upbm affinity estimate (log intensity, higher = more binding, comparable within an allelic series)","13 upbm affinity estimate (log intensity, higher = more binding, comparable within an allelic series)","13.2 upbm affinity estimate (log intensity, higher = more binding, comparable within an allelic series)",,,
AAGATTAA,"12.9 upbm affinity estimate (log intensity, higher = more binding, comparable within an allelic series)","12.9 upbm affinity estimate (log intensity, higher = more binding, comparable within an allelic series)","12.5 upbm affinity estimate (log intensity, higher = more binding, comparable within an allelic series)","12.6 upbm affinity estimate (log intensity, higher = more binding, comparable within an allelic series)",,,
AGTAATCC,"13.2 upbm affinity estimate (log intensity, higher = more binding, comparable within an allelic series)","13.1 upbm affinity estimate (log intensity, higher = more binding, comparable within an allelic series)","13.1 upbm affinity estimate (log intensity, higher = more binding, comparable within an allelic series)","13 upbm affinity estimate (log intensity, higher = more binding, comparable within an allelic series)",,,
TAATCCTA,"13.4 upbm affinity estimate (log intensity, higher = more binding, comparable within an allelic series)","13.4 upbm affinity estimate (log intensity, higher = more binding, comparable within an allelic series)","13.2 upbm affinity estimate (log intensity, higher = more binding, comparable within an allelic series)","13.3 upbm affinity estimate (log intensity, higher = more binding, comparable within an allelic series)",,,
CTTAATCC,"13.7 upbm affinity estimate (log intensity, higher = more binding, comparable within an allelic series)","13.8 upbm affinity estimate (log intensity, higher = more binding, comparable within an allelic series)","13.5 upbm affinity estimate (log intensity, higher = more binding, comparable within an allelic series)","13.5 upbm affinity estimate (log intensity, higher = more binding, comparable within an allelic series)",,,
TAATCTCA,"12.7 upbm affinity estimate (log intensity, higher = more binding, comparable within an allelic series)","12.7 upbm affinity estimate (log intensity, higher = more binding, comparable within an allelic series)","12.4 upbm affinity estimate (log intensity, higher = more binding, comparable within an allelic series)","12.4 upbm affinity estimate (log intensity, higher = more binding, comparable within an allelic series)",,,
CGTTAATC,"12.8 upbm affinity estimate (log intensity, higher = more binding, comparable within an allelic series)","12.6 upbm affinity estimate (log intensity, higher = more binding, comparable within an allelic series)","12.4 upbm affinity estimate (log intensity, higher = more binding, comparable within an allelic series)","12.3 upbm affinity estimate (log intensity, higher = more binding, comparable within an allelic series)",,,
ACTAATCC,"13.6 upbm affinity estimate (log intensity, higher = more binding, comparable within an allelic series)","13.7 upbm affinity estimate (log intensity, higher = more binding, comparable within an allelic series)","13.4 upbm affinity estimate (log intensity, higher = more binding, comparable within an allelic series)","13.4 upbm affinity estimate (log intensity, higher = more binding, comparable within an allelic series)",,,
AGATTAAG,"13.1 upbm affinity estimate (log intensity, higher = more binding, comparable within an allelic series)","13 upbm affinity estimate (log intensity, higher = more binding, comparable within an allelic series)","12.6 upbm affinity estimate (log intensity, higher = more binding, comparable within an allelic series)","12.6 upbm affinity estimate (log intensity, higher = more binding, comparable within an allelic series)",,,
AAGGATTA,"13.4 upbm affinity estimate (log intensity, higher = more binding, comparable within an allelic series)","13.4 upbm affinity estimate (log intensity, higher = more binding, comparable within an allelic series)","13.2 upbm affinity estimate (log intensity, higher = more binding, comparable within an allelic series)","13.4 upbm affinity estimate (log intensity, higher = more binding, comparable within an allelic series)",,,
GATTAAGC,"13.1 upbm affinity estimate (log intensity, higher = more binding, comparable within an allelic series)","13.1 upbm affinity estimate (log intensity, higher = more binding, comparable within an allelic series)","12.7 upbm affinity estimate (log intensity, higher = more binding, comparable within an allelic series)","12.6 upbm affinity estimate (log intensity, higher = more binding, comparable within an allelic series)",,,
CCTAATCC,"13.5 upbm affinity estimate (log intensity, higher = more binding, comparable within an allelic series)","13.6 upbm affinity estimate (log intensity, higher = more binding, comparable within an allelic series)","13.3 upbm affinity estimate (log intensity, higher = more binding, comparable within an allelic series)","13.2 upbm affinity estimate (log intensity, higher = more binding, comparable within an allelic series)",,,
GACAACCA,"8.34 upbm affinity estimate (log intensity, higher = more binding, comparable within an allelic series)","8.18 upbm affinity estimate (log intensity, higher = more binding, comparable within an allelic series)","7.92 upbm affinity estimate (log intensity, higher = more binding, comparable within an allelic series)","8.21 upbm affinity estimate (log intensity, higher = more binding, comparable within an allelic series)",,,

Sequence,binding signal [1],binding signal [2],binding signal [3],binding signal [4],binding signal [5],binding signal [6],binding signal [7]
ATAATCCA,"13.2 upbm affinity estimate (log intensity, higher = more binding, comparable within an allelic series)","13.3 upbm affinity estimate (log intensity, higher = more binding, comparable within an allelic series)","13 upbm affinity estimate (log intensity, higher = more binding, comparable within an allelic series)","13.3 upbm affinity estimate (log intensity, higher = more binding, comparable within an allelic series)",,,
GGAGATTA,"13.2 upbm affinity estimate (log intensity, higher = more binding, comparable within an allelic series)","13.2 upbm affinity estimate (log intensity, higher = more binding, comparable within an allelic series)","12.9 upbm affinity estimate (log intensity, higher = more binding, comparable within an allelic series)","13.1 upbm affinity estimate (log intensity, higher = more binding, comparable within an allelic series)",,,
AGCACCAG,"8.33 upbm affinity estimate (log intensity, higher = more binding, comparable within an allelic series)","8.39 upbm affinity estimate (log intensity, higher = more binding, comparable within an allelic series)",,"8.39 upbm affinity estimate (log intensity, higher = more binding, comparable within an allelic series)",,,
GGGCTCCA,"8.35 upbm affinity estimate (log intensity, higher = more binding, comparable within an allelic series)","8.31 upbm affinity estimate (log intensity, higher = more binding, comparable within an allelic series)",,"8.31 upbm affinity estimate (log intensity, higher = more binding, comparable within an allelic series)",,,
AGGCATAA,"10.3 upbm affinity estimate (log intensity, higher = more binding, comparable within an allelic series)","10.1 upbm affinity estimate (log intensity, higher = more binding, comparable within an allelic series)",,"9.78 upbm affinity estimate (log intensity, higher = more binding, comparable within an allelic series)",,,
GGGAGACA,"8.13 upbm affinity estimate (log intensity, higher = more binding, comparable within an allelic series)","8.2 upbm affinity estimate (log intensity, higher = more binding, comparable within an allelic series)",,"8.26 upbm affinity estimate (log intensity, higher = more binding, comparable within an allelic series)",,,
AGATTATG,"12.7 upbm affinity estimate (log intensity, higher = more binding, comparable within an allelic series)","12.6 upbm affinity estimate (log intensity, higher = more binding, comparable within an allelic series)",,"12.6 upbm affinity estimate (log intensity, higher = more binding, comparable within an allelic series)",,,
CCGGTCGA,"8.51 upbm affinity estimate (log intensity, higher = more binding, comparable within an allelic series)","8.46 upbm affinity estimate (log intensity, higher = more binding, comparable within an allelic series)",,"8.45 upbm affinity estimate (log intensity, higher = more binding, comparable within an allelic series)",,,
GCCTGACA,"8.49 upbm affinity estimate (log intensity, higher = more binding, comparable within an allelic series)","8.43 upbm affinity estimate (log intensity, higher = more binding, comparable within an allelic series)",,"8.39 upbm affinity estimate (log intensity, higher = more binding, comparable within an allelic series)",,,
AATAATCT,"12.7 upbm affinity estimate (log intensity, higher = more binding, comparable within an allelic series)","12.7 upbm affinity estimate (log intensity, higher = more binding, comparable within an allelic series)",,"12.6 upbm affinity estimate (log intensity, higher = more binding, comparable within an allelic series)",,,
GACGCTAC,"8.4 upbm affinity estimate (log intensity, higher = more binding, comparable within an allelic series)","8.38 upbm affinity estimate (log intensity, higher = more binding, comparable within an allelic series)",,"8.27 upbm affinity estimate (log intensity, higher = more binding, comparable within an allelic series)",,,
CAGGCTAG,"8.3 upbm affinity estimate (log intensity, higher = more binding, comparable within an allelic series)","8.21 upbm affinity estimate (log intensity, higher = more binding, comparable within an allelic series)",,"8.16 upbm affinity estimate (log intensity, higher = more binding, comparable within an allelic series)",,,
GAACGTTC,"8.02 upbm affinity estimate (log intensity, higher = more binding, comparable within an allelic series)","7.99 upbm affinity estimate (log intensity, higher = more binding, comparable within an allelic series)",,"8.07 upbm affinity estimate (log intensity, higher = more binding, comparable within an allelic series)",,,
AATCTCCC,"10.7 upbm affinity estimate (log intensity, higher = more binding, comparable within an allelic series)","10.4 upbm affinity estimate (log intensity, higher = more binding, comparable within an allelic series)",,"10.6 upbm affinity estimate (log intensity, higher = more binding, comparable within an allelic series)",,,
AGATTATA,"12.9 upbm affinity estimate (log intensity, higher = more binding, comparable within an allelic series)","12.8 upbm affinity estimate (log intensity, higher = more binding, comparable within an allelic series)",,"12.8 upbm affinity estimate (log intensity, higher = more binding, comparable within an allelic series)",,,
ACGTCTCG,"8 upbm affinity estimate (log intensity, higher = more binding, comparable within an allelic series)","8.27 upbm affinity estimate (log intensity, higher = more binding, comparable within an allelic series)",,"8.17 upbm affinity estimate (log intensity, higher = more binding, comparable within an allelic series)",,,
ATAACCCC,"10.6 upbm affinity estimate (log intensity, higher = more binding, comparable within an allelic series)","10.4 upbm affinity estimate (log intensity, higher = more binding, comparable within an allelic series)",,"10.2 upbm affinity estimate (log intensity, higher = more binding, comparable within an allelic series)",,,
